# Data: PubChem BioAssay AID624484 (NMMLSC, 2012)
# The other results are listed elsewhere or left out. Calls of active or inactive are those of the source.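 Rule for the calls: active = compounds whose half-maximal effective concentration is below 100 µM; inactive = the rest.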
# Experiment: empty-vector K562 compound effect – cell-based, flow cytometry, cherry pick set 2, counter-screen for ABCB6 inhibitor project, dose response (AID 624484)
structure (smiles),measurement,value
Cc1ccc(CS(=O)(=O)c2ncc(Cl)c(C(=O)Nc3nnc(C)s3)n2)cc1,outcome,inactive
